Source: PubChem
In the library only some 4.6% were active in any assay of this set; here they are far more common.
Wee1 stabilizer: inhibitors of human Wee1 degradation; P30291; HeLa Luc-Wee1K328M stability, luciferase luminescence; 100% = proteasome inhibitor MG132 effect; reporter increase, % at 5 µM; actives 1.2% (n = 220,000); AID 1321;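 active means activation above the mean of all tested compounds plus 3 SD, set per screening run, cut at about 8.8% in these data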;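 further: cells exposed to compound for 20 h before luminescence read; 0% = DMSO alone and 100% = MG132 at 30 µM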
Target sequence (P30291 whole entry K328M): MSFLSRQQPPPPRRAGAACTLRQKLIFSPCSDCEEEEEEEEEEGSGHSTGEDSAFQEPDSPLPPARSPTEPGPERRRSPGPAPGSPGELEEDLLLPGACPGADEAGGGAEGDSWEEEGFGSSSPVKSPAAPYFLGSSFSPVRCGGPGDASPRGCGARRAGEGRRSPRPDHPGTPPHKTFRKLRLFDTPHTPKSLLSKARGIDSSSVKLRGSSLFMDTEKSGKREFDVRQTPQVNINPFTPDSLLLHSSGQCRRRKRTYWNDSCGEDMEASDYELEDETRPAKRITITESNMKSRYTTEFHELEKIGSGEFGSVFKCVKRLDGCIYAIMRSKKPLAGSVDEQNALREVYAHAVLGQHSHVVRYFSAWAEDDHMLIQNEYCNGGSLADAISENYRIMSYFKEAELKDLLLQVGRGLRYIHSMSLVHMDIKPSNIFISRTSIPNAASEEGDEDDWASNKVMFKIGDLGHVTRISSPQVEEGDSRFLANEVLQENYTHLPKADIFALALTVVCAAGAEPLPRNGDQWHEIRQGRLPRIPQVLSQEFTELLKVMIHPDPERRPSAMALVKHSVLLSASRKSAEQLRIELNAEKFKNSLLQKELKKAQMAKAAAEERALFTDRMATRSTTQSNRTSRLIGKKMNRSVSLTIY
DAX1 inh-1: DAX1 (NR0B1) inhibition, primary screen | HEK293T StAR-luciferase reporter, SF-1/DAX-1 repression relief | inhibition, % at 6.8 µM | actives 1.1% (n = 370,000) | AID 652010;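 active means inhibition above the mean over all tested compounds plus 3 SD, cut at about 3.6% in these data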;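 further: 0% = DAX-1 cells with DMSO and 100% = cells lacking DAX-1 with DMSO; higher inhibition means more luminescence from relief of DAX-1 repression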
ssDAF-12 act: S. stercoralis DAF-12 activation, primary screen; actives 1% (n = 370,000); activation, % at 6.8 µM; HEK293 ssDAF-12/GRIP1 lit1-tk-luc reporter, luminescence; % of 3 µM dafachronic acid response;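 active means activation above the mean over all tested compounds plus 3 SD, cut at about 0.9% in these data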;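 further: 0% = DMSO-only wells and 100% = 3 µM delta7-dafachronic acid wells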
hcDAF-12 act: activators of H. contortus DAF-12 nuclear receptor. activation, % at 6.8 µM. actives 1.4% (n = 370,000). HEK293 hcDAF-12 lit1-tk-luc reporter, luminescence; 0% DMSO, 100% Δ7-dafachronic acid;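 active means activation above the mean of all tested compounds plus 3 SD, cut at about 5.5% in these data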;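 further: 100% = response to 3 µM Δ7-dafachronic acid high control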
DAX1 inh-2: inhibitors of human orphan nuclear receptor DAX1 (NR0B1); actives 0.99% (n = 340,000); HEK293 Gal4-DAX1 luciferase reporter, luminescence; AID 504766; inhibition, % at 6.75 µM;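 active means inhibition above the mean over all tested compounds plus 3 SD, cut at about 4.2% in these data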;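 further: 0% = DAX1-transfected cells with DMSO and 100% = empty-vector control cells with DMSO; inhibition shows as a rise in luminescence from relieved DAX1 repression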
hgDAF12 agonist: agonists of H. glycines DAF-12 nuclear receptor | HEK293 GAL4-hgDAF12 UAS-luciferase reporter, agonist luminescence; normalized to butyrate control | activation, % at 6.8 µM | actives 1.8% (n = 370,000) | AID 687014;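 active means activation above a cutoff set at the mean of all screened compounds plus 3 SD, cut at about 10% in these data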;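 further: 0% = DMSO wells and 100% = sodium butyrate wells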
* marks the source's active call; other numbers are inactive results.

For CC(C)CCN1CCN(Cc2ccc(C#CCCO)cc2)CC1CCO (centres undefined) the results were Wee1 stabilizer 1, DAX1 inh-1 0, ssDAF-12 act -2, hcDAF-12 act -1, DAX1 inh-2 -1 and hgDAF12 agonist 1.
`COc1ccc(-c2cc3c(=O)n(CC(=O)NCc4cccnc4)ncn3n2)cc1` gave DAX1 inh-1 3.8*, ssDAF-12 act 0, hcDAF-12 act 6.1*, DAX1 inh-2 -1 and hgDAF12 agonist 11*.
CCCC1CCC(c2nc(-c3cccnc3)no2)CC1 (centres undefined) was read as Wee1 stabilizer -2, DAX1 inh-1 1, ssDAF-12 act -1, hcDAF-12 act 0, DAX1 inh-2 4.7* and hgDAF12 agonist 0.
For Cc1ccc(N2N=C(c3ccc(F)cc3)CC2c2ccco2)cc1 (centres undefined) the results were Wee1 stabilizer 1, DAX1 inh-1 0, ssDAF-12 act -1, hcDAF-12 act 1, DAX1 inh-2 5.1* and hgDAF12 agonist -2.
For Nc1c(/C=C2\C=Nc3ccccc32)c(=O)nc2sc(CC(=O)N3CCOCC3)nn12 the results were DAX1 inh-1 3.7*, ssDAF-12 act 0, hcDAF-12 act 5, DAX1 inh-2 1 and hgDAF12 agonist 6.
`CCOc1ccccc1NC(=O)[C@@H](NC(=O)c1ccccc1F)C(C)C` gave DAX1 inh-1 0, ssDAF-12 act -1, hcDAF-12 act -2, DAX1 inh-2 0 and hgDAF12 agonist -1.
Screening CN(C(=O)COC(=O)c1ccccc1SCC(=O)N1CCCC1)C1(C#N)CCCCC1 returned DAX1 inh-1 1, ssDAF-12 act 0, hcDAF-12 act 1, DAX1 inh-2 0 and hgDAF12 agonist -3.
`CCCC(=O)Oc1ccc(-c2nccc(C(OC)OC)n2)cc1` gave Wee1 stabilizer 0, DAX1 inh-1 2, ssDAF-12 act -2, hcDAF-12 act -1, DAX1 inh-2 4.3* and hgDAF12 agonist 1.
`CC(=O)O[C@H]1[C@@H](O)[C@H](O)[C@H](Oc2c(O)c(C)c3c4c2[C@@H](C)CC[C@@H]4[C@@H](C)C[C@@H]3C=C(C)C)O[C@H]1C` gave DAX1 inh-1 1, ssDAF-12 act -1, hcDAF-12 act 0 and hgDAF12 agonist 3.
`Cc1cc2nc(C3CCCCC3)c(Cc3ccsc3)n2c(C)c1Br` gave DAX1 inh-1 -2, ssDAF-12 act -1, hcDAF-12 act 1 and hgDAF12 agonist 2.
Cc1cccc(NC(=O)Nc2cccc(C)n2)n1 was read as Wee1 stabilizer 0, DAX1 inh-1 0, ssDAF-12 act -1, hcDAF-12 act -1, DAX1 inh-2 1 and hgDAF12 agonist 3.
`COc1ccc(C(C)=O)cc1CSc1nnc(Nc2c(C)cccc2C)s1` gave Wee1 stabilizer -1, DAX1 inh-1 -1, ssDAF-12 act -2, hcDAF-12 act -1, DAX1 inh-2 4.6* and hgDAF12 agonist -4.
Screening COc1cccc(NC(=O)CN(C)C(=O)c2cc(S(=O)(=O)N3CCCCC3)ccc2Cl)c1 returned DAX1 inh-1 4.2*, ssDAF-12 act 0, hcDAF-12 act -2, DAX1 inh-2 0 and hgDAF12 agonist -2.
Screening O=C(OC(C(=O)NC1CCCC1)c1cccnc1)C1=Cc2ccccc2OC1 (centres undefined) returned Wee1 stabilizer -3, DAX1 inh-1 -1, ssDAF-12 act -1, hcDAF-12 act -1, DAX1 inh-2 1 and hgDAF12 agonist 0.
Screening O=Cc1ccc2cccnc2n1 returned Wee1 stabilizer 2, DAX1 inh-1 0, ssDAF-12 act 2.0*, hcDAF-12 act 6.1*, DAX1 inh-2 1 and hgDAF12 agonist 1.
Screening CC(C)n1nnnc1SCC(=O)N1N=C(c2cccs2)CC1c1cccs1 (centres undefined) returned DAX1 inh-1 0, ssDAF-12 act 0, hcDAF-12 act 4, DAX1 inh-2 2 and hgDAF12 agonist 7.
Screening Cn1c(SCC(=O)NC2CCCCC2)nnc1C(F)(F)F returned DAX1 inh-1 0, ssDAF-12 act -1, hcDAF-12 act 1, DAX1 inh-2 1 and hgDAF12 agonist -3.
Screening CC1(C)CC(=O)C(CC(=O)NC2CCCc3ccccc32)C(=O)C1 (centres undefined) returned Wee1 stabilizer 1, DAX1 inh-1 0, ssDAF-12 act -1, hcDAF-12 act -1, DAX1 inh-2 6.1* and hgDAF12 agonist -1.
Screening O=C(NC1CCCCC1)c1ccc([N+](=O)[O-])cc1 returned DAX1 inh-1 3.7*, ssDAF-12 act 1, hcDAF-12 act 1, DAX1 inh-2 1 and hgDAF12 agonist 6.
COC(=O)CCCn1cc(CN2CC(N3CCN(Cc4ccccc4F)CC3)CS2(=O)=O)nn1 (centres undefined) was read as DAX1 inh-1 3, ssDAF-12 act -1, hcDAF-12 act -1 and hgDAF12 agonist 0.
CCCc1ccc(OCc2ccc(C(=O)O)o2)c(OC)c1 was read as Wee1 stabilizer 5, DAX1 inh-1 3, ssDAF-12 act 0, hcDAF-12 act 4, DAX1 inh-2 -2 and hgDAF12 agonist 8.
For CCC(C)c1ccc(NC(=O)C2CC3CCC2C3)cc1 (centres undefined) the results were DAX1 inh-1 1, ssDAF-12 act -1, hcDAF-12 act 1, DAX1 inh-2 4.7* and hgDAF12 agonist 7.
For C[C@@H]1CN(Cc2nnnn2CC(=O)NCCCn2cccn2)C[C@H](C)O1 the results were DAX1 inh-1 0, ssDAF-12 act -1, hcDAF-12 act 0, DAX1 inh-2 0 and hgDAF12 agonist 0.
Screening O=C(Nc1ccc(Cl)c(Cl)c1)c1ccccc1 returned DAX1 inh-1 0, ssDAF-12 act 0, hcDAF-12 act 2, DAX1 inh-2 3 and hgDAF12 agonist 3.
`CN(C)S(=O)(=O)c1ccc2c(c1)c(=O)c(C(=O)NCCCN1CCCCCC1)cn2C` gave Wee1 stabilizer -1, DAX1 inh-1 1, ssDAF-12 act -2, hcDAF-12 act 1, DAX1 inh-2 5.2* and hgDAF12 agonist 3.
`O=C(O)c1ccc(NCc2nc3ccccc3n2Cc2ccccc2)cc1` gave Wee1 stabilizer -2, DAX1 inh-1 0, ssDAF-12 act -1, hcDAF-12 act -1, DAX1 inh-2 -1 and hgDAF12 agonist -1.
`Cn1cc(Cl)c(C(=O)Nc2nccs2)n1` gave DAX1 inh-1 1, ssDAF-12 act 0, hcDAF-12 act -1, DAX1 inh-2 1 and hgDAF12 agonist 6.
Screening CCOC(=O)c1cc(-c2ccccc2)n(CC(=O)Nc2ccc(OC)cc2)c1C returned Wee1 stabilizer -3, DAX1 inh-1 0, ssDAF-12 act -2, hcDAF-12 act 0, DAX1 inh-2 0 and hgDAF12 agonist -2.
`CC(C)(C)n1ncc2c(=O)n(CC(=O)c3ccc(Cl)cc3)cnc21` gave Wee1 stabilizer 3, DAX1 inh-1 2, ssDAF-12 act 0, hcDAF-12 act 3, DAX1 inh-2 2 and hgDAF12 agonist 12*.
